Test [1] is described as follows: compound effects on lung adenocarcinoma cell viability – A549, calcein-AM fluorescence, 48 h, basal, profiling panel (AID 1162). Note: test concentration not given here. Particulars: higher = more signal.
A short description of test [2]: compound effects on differentiated 3T3-L1 adipocyte viability – cell-based, 3T3-L1 adipocytes, calcein-AM fluorescence, 48 h, basal, profiling panel (AID 1163). Note: test concentration not given here. To be noted: 3T3-L1 adipocytes viability, higher = more signal.
The nature of test [3]: compound effects on hepatocellular carcinoma cell viability – HepG2, calcein-AM fluorescence, 48 h, basal, profiling panel (AID 1164). Note: test concentration not given here. Particulars: higher = more signal.
A short description of test [4]: compound effects on multiple myeloma cell viability – MM1S, calcein-AM fluorescence, 48 h, basal, profiling panel (AID 1165).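 Note: viability of MM1S multiple myeloma cells under basal unstimulated conditions; test concentration not given here.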 Particulars: higher = more signal.
Test [5] in a line: calcein-AM signal in unstimulated myeloma cells – cell-based, calcein-AM fluorescence, 48 h, PK04 Diversity Set, profiling panel (AID 1166).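 Note: cells grown under basal conditions without added stimulus; test concentration not given here.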 To be noted: RPMI8226 myeloma viability, higher = more signal.
A short description of test [6]: JC-1 mitochondrial signal, unstimulated HepG2 cells – cell-based, JC-1 fluorescence, 24 h, 100 nL compound, profiling panel (AID 1167). Note: test concentration not given here. Particulars: HepG2 mitochondrial potential, higher = more signal.
A short description of test [7]: JC-1 mitochondrial signal, unstimulated adipocytes – cell-based, JC-1 fluorescence, 3T3-L1 adipocytes, 24 h, 100 nL compound, profiling panel (AID 1168). Note: test concentration not given here. To be noted: JC-1 mitochondrial fluorescence, higher = more signal, called active from +8 up or from −8 down.
A short description of test [8]: JC-1 mitochondrial signal, unstimulated myeloma cells – cell-based, JC-1 fluorescence, RPMI8226, 24 h, 100 nL compound, profiling panel (AID 1169). Note: test concentration not given here. Particulars: JC-1 mitochondrial potential fluorescence, higher = more signal.
Test [9] in a line: JC-1 mitochondrial signal, unstimulated MM1S myeloma – cell-based, JC-1 fluorescence, 24 h, 100 nL compound, profiling panel (AID 1170). Note: test concentration not given here. To be noted: MM1S mitochondrial potential, higher = more signal.
Test [10] can be described thus: resazurin metabolic signal in A549 cells – cell-based, resazurin fluorescence, 24 h, PK04 Diversity Set, profiling panel (AID 1171). Note: test concentration not given here. Particulars: A549 viability, higher = more signal, called active from +8 up or from −8 down. For orientation: The colour change of resazurin is a common sign of viable cells or microbes.
Test [11] is described as follows: resazurin metabolic signal in HepG2 cells – cell-based, resazurin fluorescence, 24 h, PK04 Diversity Set, profiling panel (AID 1172). Note: test concentration not given here. Particulars: HepG2 viability, higher = more signal.
Test [12] can be described thus: budding yeast growth changes without added modifier – OD600, strain BY4716, 24 h, basal condition, primary screen (AID 1173). Particulars: S. cerevisiae BY4716 growth, OD600, 24 h; higher = more signal, called active from +8 up or from −8 down.
Test [13] in a line: viability profiling in MM1S myeloma cells – cell-based, resazurin fluorescence, basal, 24 h, PK04 Diversity Set, profiling panel (AID 1174). Note: test concentration not given here. To be noted: higher = more signal, called active from +8 up or from −8 down.
Test [14] concerns the target Dihydroorotate dehydrogenase (quinone), mitochondrial (Plasmodium falciparum (isolate 3D7)) (UniProt Q08210). The test can be described thus: inhibition of P. falciparum DHODH – biochemical, C-terminal His tag, absorbance 600 nm, primary screen (AID 1175).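 Note: recombinant parasite enzyme with a five histidine tag at its C terminus; test concentration not given here.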 To be noted: PfDHODH enzyme, DCIP absorbance 600 nm; higher = more signal, called active from +8 up or from −8 down.

Test [15] is described as follows: inhibition of PAO1 biofilm formation – strain PAO1, LB-PBS medium, absorbance 600 nm, primary screen (AID 1176). Note: test concentration not given here. To be noted: P. aeruginosa PAO1 growth/biofilm, A600, 12 h; higher = more signal.
The nature of test [16]: growth modulation of vineyard yeast isolate – strain RM11-1a, OD600, basal, 24 h, primary screen (AID 1177).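 Note: cultures grown under basal conditions with no added stressor; test concentration not given here.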 Particulars: S. cerevisiae RM11-1a growth, OD600, 24 h; higher = more signal, called active from +8 up or from −8 down.
The nature of test [17]: growth of efflux-deficient E. coli DRC39 – strain DRC39, OD650, 24 h, E. coli filamentation inducers, primary screen (AID 1178).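 Note: growth measured as culture turbidity by optical density at 650 nm; test concentration not given here.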 Particulars: E. coli DRC39 acrAB, higher = more signal, called active from +8 up or from −8 down.
Test [18] is described as follows: growth of efflux-deficient E. coli DRC39 – strain DRC39, OD650, 48 h, E. coli filamentation inducers, primary screen (AID 1179).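 Note: screen aims at cell division blockers that make cells filament.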 Particulars: E. coli DRC39 delta-acrAB growth, higher = more signal, called active from +8 up or from −8 down.
Test [19] is described as follows: viability profiling in RPMI8226 myeloma cells – cell-based, resazurin fluorescence, basal, 24 h, PK04 Diversity Set, profiling panel (AID 1180).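 Note: RPMI8826 multiple myeloma cell line at 5000 cells per well; test concentration not given here.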 Particulars: higher = more signal.
For test [20], the target named is E3 ubiquitin-protein ligase XIAP (Homo sapiens) (UniProt P98170). Briefly: small molecules binding XIAP protein – biophysical, small-molecule microarray, fluorescence 635 nm, primary screen (AID 1181).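 Note: score merges 667 nm emission and signal to noise over triplicate slides.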 Particulars: higher = more signal.

Each structure is given as a SMILES string. Calls of active or inactive are those of the source. Unless noted, the rule behind the calls is not given here.

Dihydroorotate dehydrogenase (quinone), mitochondrial (Plasmodium falciparum (isolate 3D7)), sequence (Q08210 whole entry, looked up): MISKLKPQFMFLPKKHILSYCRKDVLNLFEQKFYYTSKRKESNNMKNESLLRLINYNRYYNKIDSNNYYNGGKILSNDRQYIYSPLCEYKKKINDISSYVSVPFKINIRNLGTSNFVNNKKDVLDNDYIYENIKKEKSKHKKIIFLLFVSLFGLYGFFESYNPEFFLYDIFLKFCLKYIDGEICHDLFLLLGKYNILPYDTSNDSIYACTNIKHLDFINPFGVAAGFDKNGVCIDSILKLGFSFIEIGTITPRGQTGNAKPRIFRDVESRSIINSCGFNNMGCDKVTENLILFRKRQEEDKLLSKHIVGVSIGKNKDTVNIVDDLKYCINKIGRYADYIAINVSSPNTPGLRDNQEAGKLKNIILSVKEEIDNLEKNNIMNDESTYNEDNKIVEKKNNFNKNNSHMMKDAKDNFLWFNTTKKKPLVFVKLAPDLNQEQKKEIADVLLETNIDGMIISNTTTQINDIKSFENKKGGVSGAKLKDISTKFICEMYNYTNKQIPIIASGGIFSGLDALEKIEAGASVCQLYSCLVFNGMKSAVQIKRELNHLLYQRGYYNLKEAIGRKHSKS
E3 ubiquitin-protein ligase XIAP (Homo sapiens), sequence (P98170 whole entry, looked up): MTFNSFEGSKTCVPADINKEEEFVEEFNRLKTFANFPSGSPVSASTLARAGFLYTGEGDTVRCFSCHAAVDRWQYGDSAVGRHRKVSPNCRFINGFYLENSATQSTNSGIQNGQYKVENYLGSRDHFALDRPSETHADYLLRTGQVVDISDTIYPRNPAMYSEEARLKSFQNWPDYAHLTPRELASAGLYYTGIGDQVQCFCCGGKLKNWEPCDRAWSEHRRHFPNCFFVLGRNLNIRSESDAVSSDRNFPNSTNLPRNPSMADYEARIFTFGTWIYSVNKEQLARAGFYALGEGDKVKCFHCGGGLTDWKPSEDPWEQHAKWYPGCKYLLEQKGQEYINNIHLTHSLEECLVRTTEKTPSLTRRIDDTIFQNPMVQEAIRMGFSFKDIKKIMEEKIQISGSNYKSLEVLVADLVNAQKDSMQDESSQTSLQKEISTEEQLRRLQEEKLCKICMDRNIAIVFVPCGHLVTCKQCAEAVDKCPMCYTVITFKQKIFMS

As for `COC(=O)[C@@H]1CC[C@H](C)[C@@H](c2ccc(Br)cc2)N1C(=O)C(F)(F)F`, the z-score was -0.0701 in test [1]; -0.0882 in test [2]; -0.434 in test [3]; -1.24 in test [4]; 0.468 in test [5]; 0.399 in test [6]. Besides, the z-score was 0.0984 (inactive) in [7]; 0.508 in test [8]; 0.554 in test [9]; 0.839 (inactive) in [10]; 0.0841 in [11]; -0.475 (inactive) in [12]. For the same compound, the z-score in test [13] was 0.27 (inactive); in test [15] it was 0.213 (inactive); in test [16] it was 1.21 (inactive); in test [17], -0.0765 (inactive); in test [18] it was -0.204 (inactive); in test [19] it was 0.399. The results for the composite z-score in test [14] and in test [20] were 0.724 (inactive) and 0.0225, respectively.
`CO[C@@H]1C=CCC(=O)N[C@@H](C)C(=O)OC[C@@H](OC)[C@H](C)C=CCC(=O)OC[C@H]1C`: the z-score is 0.234 in test [1]; 0.374 in test [2]; 0.0804 in test [3]; 0.316 in test [4]; 0.389 in test [5]; 0.589 in test [6]. The z-score was -0.848 (inactive) in test [7]; 0.674 in test [8]; 0.704 in test [9]; 0.474 (inactive) in test [10]; -0.103 in test [11]; -0.615 (inactive) in test [12]. In addition, the z-score is 0.697 (inactive) in [13]; -0.507 (inactive) in test [15]; -0.718 (inactive) in test [16]; 0.267 (inactive) in test [17]; -0.42 (inactive) in test [18]; 0.103 in [19]. In addition, the results for the composite z-score in [14] and in [20] were -0.765 (inactive) and -0.169, respectively.
Regarding `CC(C)[C@H](NC(=O)OC(C)(C)C)[C@@H](O)CC(=O)C(C)(C)C`, the z-score in test [1] was -0.0305; in test [2], -1.02; in [3] it was 0.483; in test [4], 0.514; in [5], -0.0779; in test [6], 0.136. In addition, the z-score in test [7] was -0.148 (inactive); in test [8], -0.988; in test [9], -1.13; in test [10], -0.242 (inactive); in test [11], 0.365; in test [12], 0.289 (inactive). The z-score was -0.809 (inactive) in [13]; 0.593 (inactive) in test [15]; 0.942 (inactive) in [16]; 0.599 (inactive) in [17]; 0.311 (inactive) in test [18]; -0.816 in [19]. The composite z-score in test [14] is 0.525 (inactive); in [20] it was -0.111.
With `CO[C@@H](C1CCCCC1)[C@@H](C)[C@H](OCc1cccc(Br)c1)[C@@H](C)CO`, the z-score in [1] is -2.34; in test [2] it was -0.348; in [3], -2.22; in test [4], -3.02; in test [5], -4.04; in [6], -4.59. Moreover, the z-score in test [7] is 0.408 (inactive); in [8], -1.11; in test [9], -0.184; in test [10], -1.21 (inactive); in test [11], 0.414; in [12], -2.13 (inactive). Further, the z-score in test [13] is -0.885 (inactive); in test [15], -0.127 (inactive); in test [16] it was -0.0839 (inactive); in [17] it was -0.275 (inactive); in test [18], -0.776 (inactive); in test [19], -0.835. The composite z-score is 0.0434 (inactive) in test [14] and -0.16 in test [20].
As for `CCOC(=O)CCN1C(=O)[C@H]2[C@H]3[C@H](O)[C@H](O)CC(=NNC(=O)OCc4ccc(OC)cc4)[C@H]3CC[C@H]2C1=O`, the z-score in [1] was -0.185; in [2], -0.385; in test [3] it was -0.0426; in [4], -0.885; in test [5] it was -0.87; in [6], -0.146. In addition, the z-score in [7] is -0.447 (inactive); in test [8] it was -0.207; in test [9], -0.387; in test [10], -0.495 (inactive); in test [11], 0.0785; in test [12] it was -3 (inactive). For the same compound, the z-score in test [13] is -0.451 (inactive); in [15] it was 1.07 (inactive); in [16], -0.595 (inactive); in [17], -0.653 (inactive); in test [18] it was -0.652 (inactive); in [19], -0.244. The composite z-score was 0.0913 (inactive) in [14] and 0.12 in [20].
On to `COC(=O)CC=C[C@@H](C)[C@@H](C=NOC[C@@H](O)COCc1ccco1)NS(=O)(=O)c1ccc(C)cc1`, for which the z-score was -0.393 in test [1]; -0.295 in [2]; 0.3 in [3]; -0.833 in test [4]; -0.623 in test [5]; -1.23 in test [6]. The z-score in test [7] was 0.0134 (inactive); in test [8] it was -0.655; in test [9], -0.436; in test [10] it was -0.44 (inactive); in test [11] it was -0.8; in test [12], 0.0959 (inactive). Moreover, the z-score is -0.309 (inactive) in test [13]; -0.312 (inactive) in test [15]; 0.186 (inactive) in test [16]; 0.388 (inactive) in test [17]; 0.124 (inactive) in test [18]; -0.974 in test [19]. In addition, the composite z-score in test [14] was 0.444 (inactive); in test [20], -0.309.
Turning to `COc1ccc(COC(=O)NN=C2C[C@@H](O)[C@@H](O)[C@@H]3[C@@H]4C(=O)N(Cc5ccc6c(c5)OCO6)C(=O)[C@@H]4CC[C@H]23)cc1`, the z-score is -0.0897 in [1]; -0.243 in test [2]; 0.53 in [3]; 0.311 in test [4]; -0.0157 in test [5]; 0.301 in test [6]. In addition, the z-score in [7] was -0.339 (inactive); in test [8], 0.0307; in test [9] it was -0.825; in test [10] it was -0.0129 (inactive); in test [11] it was -0.318; in test [12] it was 0.321 (inactive). Besides, the z-score in [13] is -0.0139 (inactive); in [15] it was -0.273 (inactive); in [16] it was 0.139 (inactive); in test [17], 0.586 (inactive); in test [18], 1.17 (inactive); in test [19], 0.18. Besides, the values for the composite z-score in test [14] and in test [20] were -0.394 (inactive) and 0.0498, respectively.
With `CC(=O)OC[C@H]1O[C@H](CC=NOC[C@@H](O)COCc2ccco2)C=C[C@@H]1OC(C)=O`, the z-score in test [1] was 1.04; in [2], -0.0657; in test [3] it was 0.341; in test [4] it was -0.175; in test [5], -0.498; in test [6], 0.186. For the same compound, the z-score is 0.998 (inactive) in [7]; -0.198 in test [8]; -1.01 in test [9]; 0.0719 (inactive) in [10]; -0.13 in test [11]; 0.0523 (inactive) in test [12]. Moreover, the z-score is 0.166 (inactive) in test [13]; -1.26 (inactive) in test [15]; 0.178 (inactive) in test [16]; 0.574 (inactive) in [17]; 0.924 (inactive) in test [18]; 0.396 in [19]. The composite z-score in test [14] was -0.554 (inactive); in [20] it was -0.306.
As to `O=C1[C@H]2[C@H]3[C@H](O)[C@H](O)CC(=NO[C@@H]4O[C@H](CO)[C@@H](O)[C@H](O)[C@H]4O)[C@H]3CC[C@H]2C(=O)N1c1ccc(F)cc1F`, the z-score was -0.32 in test [1]; 0.528 in [2]; -0.846 in test [3]; 0.0224 in test [4]; -0.3 in [5]; 0.419 in test [6]. The z-score in test [7] was -0.35 (inactive); in test [8], -0.177; in [9], -0.709; in test [10] it was 1.09 (inactive); in test [11] it was 0.487; in test [12], 0.191 (inactive). Also, the z-score was -0.141 (inactive) in [13]; -0.377 (inactive) in test [15]; -0.638 (inactive) in test [16]; 0.166 (inactive) in test [17]; -0.196 (inactive) in [18]; 0.371 in [19]. In addition, the figures for the composite z-score in test [14] and in test [20] were -1.08 (inactive) and 0.394, respectively.

Source of the values: PubChem BioAssay.
